# Measurements: PubChem BioAssay (NCATS)
# Inconclusive results are not listed. Unmarked numbers belong to inactive results. Active and inactive are the calls of the source. Unless noted, the call rests on the fitted dose curve.
# Test system: not listed separately
# Assay: qHTS for Inhibitors of the Functional Ribonucleoprotein Complex (vRNP) of Lymphocytic Choriomeningitis Arenaviruses (LCMV): Viability assay - alamar blue signal for LCMV Primary Screen (AID 1347085; calls by dose curve; tested in HEK293 reporter line; further: nearly all actives have a fitted effect of over 80% in size)
# Settings: alamar blue viability counter-screen, LCMV vRNP screen cells; series mostly up to 57.5 µM; activity change, negative = lower viability: at the top concentration
# On the % scale 0 is the no-effect control and ±100 the full control effect; potency means the concentration at half of the fitted maximal effect.
Structure (SMILES),"activity change, negative = lower viability",Potency
CC(=O)OC1C(OC(C)=O)C2C(C)CC3OC(=O)C(C)C3CC2(C)C1OC(C)=O (stereo not drawn),12.9%,
FC(F)c1nc2ccccc2n1-c1nc(N2CCOCC2)nc(N2CCOCC2)n1,,13.7 µM (active)
Cn1c(=O)c2[nH]c(=O)[nH]c2n(C)c1=O,-9.28%,
COC(=O)c1cc(OC)cc(O)c1C(=O)c1c(O)cc(C)cc1O,16.6%,
C[C@@H]1[C@H]2[C@@H](O[C@@H]3O[C@H](CO)[C@@H](O)[C@H](O)[C@H]3O)OC=C(C(=O)O)[C@H]2C[C@@H]1O,2.94%,
CCCCCCCCCCCCCCCC(=O)OC(CO)CO,10%,
CCCCCCCCC(=O)OCC,11.2% [at 115 µM],
CCCCC/C=C\C/C=C\C/C=C\C=C\C(O)CCCC(=O)O (stereo not drawn),16.2% [at 0.757 µM],
CC(C)c1cccc(O)c1,0.454% [at 115 µM],
COc1cc2ccc(=O)oc2c(O)c1O,4.9%,
CC[C@@H]1C=C(C)C[C@H](C)C[C@H](OC)[C@H]2O[C@@](O)(C(=O)C(=O)N3CCCC[C@@H]3C(=O)O[C@H](C(C)=C[C@@H]3CC[C@H](Cl)[C@H](OC)C3)[C@H](C)[C@@H](O)CC1=O)[C@H](C)C[C@H]2OC,0.412%,
Cc1ccc2ccccc2n1,-37% [at 115 µM],
COc1ccc2c3c([nH]c2c1)C(C)NCC3 (stereo not drawn),-41.7%,
CCCCCCCCCCCC(=O)c1c(O)cccc1O,14.3%,
C=C[C@]1(C)C=C2C(=O)[C@@]3(O)OC(=O)[C@@]4(CCCC(C)(C)[C@H]34)[C@@]2(O)CC1,0.588%,
COc1ccc(C(=O)OC2C[C@H]3CC[C@@H](C2)N3O)cc1OC (stereo partly drawn),11%,
OCc1ccccc1O[C@@H]1O[C@H](CO)[C@H](O)[C@H](O)[C@H]1O,-8.32%,
CC12CCC(=O)C=C1CCC1C2CCC2(C)C(C(=O)CO)CC(O)C12 (stereo not drawn),1.34%,
COc1cc(/C=C/C(=O)OC[C@H]2O[C@H](OC3(CO)OC(CO)C(O)C3O)[C@H](O)[C@@H](O)[C@@H]2O)ccc1O (stereo partly drawn),1.11%,
OC[C@H]1O[C@@H]2O[C@H]3[C@H](O)[C@@H](O)[C@@H](O[C@H]4[C@H](O)[C@@H](O)[C@@H](O[C@H]5[C@H](O)[C@@H](O)[C@@H](O[C@H]6[C@H](O)[C@@H](O)[C@@H](O[C@H]7[C@H](O)[C@@H](O)[C@@H](O[C@H]8[C@H](O)[C@@H](O)[C@@H](O[C@H]9[C@H](O)[C@@H](O)[C@@H](O[C@H]1[C@H](O)[C@H]2O)O[C@@H]9CO)O[C@@H]8CO)O[C@@H]7CO)O[C@@H]6CO)O[C@@H]5CO)O[C@@H]4CO)O[C@@H]3CO,12.6%,

Structure (SMILES),"activity change, negative = lower viability",Potency
COc1cc2c3c(c1OC)C1(C=CC(=O)C=C1)CC3N(C(C)=O)CC2 (stereo not drawn),4.58%,
COC(=O)C1=COC(O[C@H]2OC(CO)[C@H](O)C(O)C2O)[C@H]2C1C(=O)C[C@@H]2C (stereo partly drawn),-3.05%,
CC1(C)OC(=O)C=C[C@]2(C)[C@H]3CC[C@@]4(C)[C@H](c5ccoc5)OC(=O)[C@H]5O[C@]54[C@]3(C)C(=O)C[C@@H]12,31.4%,
Cc1ccc2c(c1)C(=O)c1ccccc1C2=O,15.8% [at 115 µM],
COc1cc(C(=O)OC2C[C@H]3CC[C@@H](C2)N3)ccc1O (stereo partly drawn),0.96%,
C[C@H]1C[C@H]2[C@@H]3CCC4=CC(=O)C=C[C@]4(C)[C@@H]3C(=O)C[C@]2(C)[C@@]1(O)C(=O)CO,-23.2%,
CC(C)(O)C1CC[C@@](C)([C@@H]2CC[C@]3(C)[C@H]2[C@H](O)CC2[C@@]4(C)CCC(O)C(C)(C)C4C(OC4OC(CO)C(O)C(O)C4O[C@@H]4OCC(O)C(O)C4O)C[C@]23C)O1 (stereo partly drawn),10%,
CCCCCCOC(=O)c1ccccc1,24.3% [at 115 µM],
C=C[C@]1(C)C=C2C(=O)C[C@H]3C(C)(C)CCC[C@]3(C(=O)O)[C@@]2(O)CC1,13.5%,
C=O,-1.24% [at 115 µM],
O=C1CCCC2[C@@H]3CCC[N@+]4([O-])CCC[C@H](CN12)C34 (stereo partly drawn),5.15%,
O=Cc1ccc(O)cc1O,1.2%,
CCCC/C=C/CCCCO,15.1% [at 115 µM],
CC(C)=CCC/C(C)=C/COc1c2ccoc2cc2oc(=O)ccc12,21.7%,
C=C1C(O)C[C@H]2C(=C)CCC3[C@H](OC(=O)[C@]3(O)CO)[C@@H]12 (stereo partly drawn),-9.92%,
O=P(O)(O)OC[C@H]1O[C@](O)(COP(=O)(O)O)[C@@H](O)[C@@H]1O,8.1%,
C=C(C)[C@@H]1CCC2=CCC[C@@H](C)[C@]2(C)C1,10.5% [at 115 µM],
Cc1csc(NC(=O)c2sc3nc4c(c(C(F)(F)F)c3c2N)CCC4)n1,5.2%,
Cn1cnc2c(ncn2[C@@H]2O[C@H](CO)[C@@H](O)[C@H]2O)c1=N,6.08%,

# Target: Nucleoprotein (Lymphocytic choriomeningitis virus (strain Armstrong)) (UniProt P09992)
# Sequence (P09992 whole entry, looked up): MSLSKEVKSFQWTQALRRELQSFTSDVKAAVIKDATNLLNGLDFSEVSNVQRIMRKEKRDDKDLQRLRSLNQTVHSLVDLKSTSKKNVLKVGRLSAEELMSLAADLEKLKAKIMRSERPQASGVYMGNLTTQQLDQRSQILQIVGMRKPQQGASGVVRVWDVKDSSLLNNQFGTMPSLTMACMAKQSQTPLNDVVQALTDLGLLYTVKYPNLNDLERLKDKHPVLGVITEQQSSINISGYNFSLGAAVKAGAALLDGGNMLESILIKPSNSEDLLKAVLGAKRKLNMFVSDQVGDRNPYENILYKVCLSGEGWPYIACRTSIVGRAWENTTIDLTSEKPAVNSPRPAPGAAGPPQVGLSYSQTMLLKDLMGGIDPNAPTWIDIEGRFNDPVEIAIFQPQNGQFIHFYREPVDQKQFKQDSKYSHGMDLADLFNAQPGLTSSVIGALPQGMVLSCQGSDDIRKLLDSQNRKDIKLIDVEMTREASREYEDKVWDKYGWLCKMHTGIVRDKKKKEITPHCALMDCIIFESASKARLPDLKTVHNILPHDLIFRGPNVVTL
# Assay: qHTS for Inhibitors of the Functional Ribonucleoprotein Complex (vRNP) of Lymphocytic Choriomeningitis Arenaviruses (LCMV): LCMV Primary Screen - GLuc reporter signal (AID 1347086); further: nearly all actives have a fitted effect of over 70% in size
# Settings: LCMV minigenome vRNP cell assay, Gaussia luciferase reporter; series mostly up to 57.5 µM; activity change, negative = inhibition: at the top concentration
Structure (SMILES),"activity change, negative = inhibition",Potency
CC(=O)OC1C(OC(C)=O)C2C(C)CC3OC(=O)C(C)C3CC2(C)C1OC(C)=O (stereo not drawn),26.5%,
FC(F)c1nc2ccccc2n1-c1nc(N2CCOCC2)nc(N2CCOCC2)n1,,19.3 µM (active)
Cn1c(=O)c2[nH]c(=O)[nH]c2n(C)c1=O,1.41%,
COC(=O)c1cc(OC)cc(O)c1C(=O)c1c(O)cc(C)cc1O,-7.19%,
C[C@@H]1[C@H]2[C@@H](O[C@@H]3O[C@H](CO)[C@@H](O)[C@H](O)[C@H]3O)OC=C(C(=O)O)[C@H]2C[C@@H]1O,19.1%,
CCCCCCCCCCCCCCCC(=O)OC(CO)CO,-0.436%,
CCCCCCCCC(=O)OCC,20.5% [at 115 µM],
CCCCC/C=C\C/C=C\C/C=C\C=C\C(O)CCCC(=O)O (stereo not drawn),-6.07% [at 0.757 µM],
CC(C)c1cccc(O)c1,0.765% [at 115 µM],
COc1cc2ccc(=O)oc2c(O)c1O,4.12%,
CC[C@@H]1C=C(C)C[C@H](C)C[C@H](OC)[C@H]2O[C@@](O)(C(=O)C(=O)N3CCCC[C@@H]3C(=O)O[C@H](C(C)=C[C@@H]3CC[C@H](Cl)[C@H](OC)C3)[C@H](C)[C@@H](O)CC1=O)[C@H](C)C[C@H]2OC,4.99%,
Cc1ccc2ccccc2n1,31.6% [at 115 µM],
COc1ccc2c3c([nH]c2c1)C(C)NCC3 (stereo not drawn),8.28%,
CCCCCCCCCCCC(=O)c1c(O)cccc1O,10.2%,
C=C[C@]1(C)C=C2C(=O)[C@@]3(O)OC(=O)[C@@]4(CCCC(C)(C)[C@H]34)[C@@]2(O)CC1,-29.2%,
COc1ccc(C(=O)OC2C[C@H]3CC[C@@H](C2)N3O)cc1OC (stereo partly drawn),-2.27%,
OCc1ccccc1O[C@@H]1O[C@H](CO)[C@H](O)[C@H](O)[C@H]1O,-8.18%,
CC12CCC(=O)C=C1CCC1C2CCC2(C)C(C(=O)CO)CC(O)C12 (stereo not drawn),6.63%,
COc1cc(/C=C/C(=O)OC[C@H]2O[C@H](OC3(CO)OC(CO)C(O)C3O)[C@H](O)[C@@H](O)[C@@H]2O)ccc1O (stereo partly drawn),12.2%,
OC[C@H]1O[C@@H]2O[C@H]3[C@H](O)[C@@H](O)[C@@H](O[C@H]4[C@H](O)[C@@H](O)[C@@H](O[C@H]5[C@H](O)[C@@H](O)[C@@H](O[C@H]6[C@H](O)[C@@H](O)[C@@H](O[C@H]7[C@H](O)[C@@H](O)[C@@H](O[C@H]8[C@H](O)[C@@H](O)[C@@H](O[C@H]9[C@H](O)[C@@H](O)[C@@H](O[C@H]1[C@H](O)[C@H]2O)O[C@@H]9CO)O[C@@H]8CO)O[C@@H]7CO)O[C@@H]6CO)O[C@@H]5CO)O[C@@H]4CO)O[C@@H]3CO,7.18%,

Structure (SMILES),"activity change, negative = inhibition",Potency
COc1cc2c3c(c1OC)C1(C=CC(=O)C=C1)CC3N(C(C)=O)CC2 (stereo not drawn),4.42%,
COC(=O)C1=COC(O[C@H]2OC(CO)[C@H](O)C(O)C2O)[C@H]2C1C(=O)C[C@@H]2C (stereo partly drawn),-0.522%,
CC1(C)OC(=O)C=C[C@]2(C)[C@H]3CC[C@@]4(C)[C@H](c5ccoc5)OC(=O)[C@H]5O[C@]54[C@]3(C)C(=O)C[C@@H]12,12.1%,
Cc1ccc2c(c1)C(=O)c1ccccc1C2=O,45.7% [at 115 µM],
COc1cc(C(=O)OC2C[C@H]3CC[C@@H](C2)N3)ccc1O (stereo partly drawn),10%,
C[C@H]1C[C@H]2[C@@H]3CCC4=CC(=O)C=C[C@]4(C)[C@@H]3C(=O)C[C@]2(C)[C@@]1(O)C(=O)CO,0.36%,
CC(C)(O)C1CC[C@@](C)([C@@H]2CC[C@]3(C)[C@H]2[C@H](O)CC2[C@@]4(C)CCC(O)C(C)(C)C4C(OC4OC(CO)C(O)C(O)C4O[C@@H]4OCC(O)C(O)C4O)C[C@]23C)O1 (stereo partly drawn),-6.22%,
CCCCCCOC(=O)c1ccccc1,28.4% [at 115 µM],
C=C[C@]1(C)C=C2C(=O)C[C@H]3C(C)(C)CCC[C@]3(C(=O)O)[C@@]2(O)CC1,13%,
C=O,-5.07% [at 115 µM],
O=C1CCCC2[C@@H]3CCC[N@+]4([O-])CCC[C@H](CN12)C34 (stereo partly drawn),-9.22%,
O=Cc1ccc(O)cc1O,18.3%,
CCCC/C=C/CCCCO,13.7% [at 115 µM],
CC(C)=CCC/C(C)=C/COc1c2ccoc2cc2oc(=O)ccc12,44.8%,
C=C1C(O)C[C@H]2C(=C)CCC3[C@H](OC(=O)[C@]3(O)CO)[C@@H]12 (stereo partly drawn),8.57%,
O=P(O)(O)OC[C@H]1O[C@](O)(COP(=O)(O)O)[C@@H](O)[C@@H]1O,18%,
C=C(C)[C@@H]1CCC2=CCC[C@@H](C)[C@]2(C)C1,25.7% [at 115 µM],
Cc1csc(NC(=O)c2sc3nc4c(c(C(F)(F)F)c3c2N)CCC4)n1,-3.67%,
Cn1cnc2c(ncn2[C@@H]2O[C@H](CO)[C@@H](O)[C@H]2O)c1=N,19%,
